HCMV antiviral: qHTS Assay for inhibitors of the human cytomegalovirus (HCMV); HFF cells, HCMV-luciferase reporter, 72 h; stronger effect = lower value; activity change, negative = inhibition, % at 57.5 µM; actives 4.5% (n = 410,000); in the data active = activity change below about -60%; inconclusive = no clear call, values can overlap the other calls; inactive = above about -39%; note: % is set by controls: 0 for no effect and ±100 for the full control effect
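Steps: HFFs plated, 16 h 37C; compounds added; HCMV-luciferase added to MOI 1 PFU/cell; 72 h 37C; OneGlo reagent, 5 min room temperature; luminescence read, normalized to controls.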
Sm TGR block: qHTS Assay for the Inhibitors of Schistosoma Mansoni Peroxiredoxins. Potency, µM (series often up to 114 µM), without a hit: at the top dose activity change, negative = inhibition, usual class: inhibitors. Schistosoma mansoni thioredoxin glutathione reductase (TGR), Q962Y6. purified TGR, DTNB reduction, TNB absorbance 405 nm. actives 3% (n = 360,000). AID 485364, 2010; note: potency is the fitted concentration of half-maximal effect; % is set by controls: 0 for no effect and ±100 for the full control effect; nearly all actives have a fitted effect of over 60% in size
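First, TGR (20 nM dispensed) and NADPH were mixed with compound. Second, a 15 min room-temperature incubation followed. Third, further NADPH and then DTNB were added to start the reaction. Finally, TNB absorbance was monitored kinetically.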
SARS PLpro yeast: qHTS of Yeast-based Assay for SARS-CoV PLP. Potency, µM (top dose mostly 32.9 µM), inactives show at the top dose activity, positive = growth rescue, actives largely listed as activators. S. cerevisiae expressing SARS-CoV PLpro, growth rescue. actives 0.19% (n = 330,000). AID 485353, 2010; calls by dose curve; note: potency is the fitted concentration of half-maximal effect; 0% is about no effect; nearly all actives have a fitted effect of over 55% in size
Pf growth 48h: Primary qHTS for delayed death inhibitors of the malarial parasite plastid, 48 hour incubation; Potency, µM (highest dose often 28.7 µM), for inactives: at the highest dose activity change, negative = inhibition, usual class: inhibitors; actives 5.9% (n = 310,000); P. falciparum luciferase growth in erythrocytes, 48 h; AID 504832, 2011; note: potency is the fitted concentration of half-maximal effect; % is set by controls: 0 for no effect and ±100 for the full control effect
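Here the parasites carry a stable luciferase gene and grow inside erythrocytes in Albumax-based RPMI medium with compound for one erythrocytic cycle. Activity is scored as loss of luminescent signal.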
HCV inh: qHTS Assay for Inhibitors of Hepatitis C Virus (HCV). Huh7.5.1 HCVcc-Cre infection, luciferase reporter, 44 h. Potency, µM (doses to about 41.8 µM), without a hit: top-dose activity change, negative = inhibition, actives largely listed as inhibitors. actives 3.4% (n = 340,000); note: potency is the fitted concentration of half-maximal effect; % is set by controls: 0 for no effect and ±100 for the full control effect
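Whole-lifecycle infectious HCVcc-Cre system; cells 1,000/well, compound then virus (~0.5 moi) added 4 h after plating, 44 h culture. Luciferase read 15 sec following 15 min substrate incubation, room temp.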
Pf growth 96h: Primary qHTS for delayed death inhibitors of the malarial parasite plastid, 96 hour incubation; AID 504834, 2011; actives 6.9% (n = 320,000); P. falciparum luciferase reporter growth, 96 h; Potency, µM (series often up to 28.7 µM), for the others: top-dose activity change, negative = inhibition, most hits filed as inhibitors; note: potency is the fitted concentration of half-maximal effect; % is set by controls: 0 for no effect and ±100 for the full control effect
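96 h incubation, 37 C, 5% CO2, of luciferase-reporter P. falciparum-infected RBCs (2% hematocrit, 0.05% parasitemia final) with test compounds; endpoint luminescence.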
Starred values were filed as active, the others as inactive; ? = inconclusive; . = no result shown; [ ] = another dose, or the depositor's remark. Only some compounds are listed: those with a hit (about 15% of all), similar ones and a draw of the others. Unless noted, calls come from the whole dose curve; as a rule, active = well fitted curve in the direction sought with a large enough effect; inconclusive = small, poorly fitted or top-dose-only effect, or another doubt; inactive = no such curve, though single readings can be large; an effect the other way counts as inactive or inconclusive.

SMILES | HCMV antiviral | Sm TGR block | SARS PLpro yeast | Pf growth 48h | HCV inh | Pf growth 96h
COc1cc(C(=O)OCC(=O)N2CCC(Cc3ccccc3)CC2)cc(OC)c1OC | . | ? | . | -20% | ? | -1%
N#Cc1c(SCC(=O)Nc2cccc(C(F)(F)F)c2)sc2c(O)cc(=O)[nH]c12 | 18 | 32µM* | 0% | 26% | ? | 15%
O=C(C1CCC1)N1CC(=O)N2[C@H](CO)[C@@H](c3ccc(Br)cc3)[C@@H]2C1 | -5 | . | . | . | . | .
COC(=O)c1c(-c2c(Cl)cccc2Cl)noc1NC(=O)N(C)C | 21 | -10% | 2% | 16% | 12% | 4%
C[C@]12CC[C@H]3C(CCC4(O)CC(O)CC[C@]34C=O)C1=CC[C@H]2c1ccc(=O)oc1 (some centres undefined) | -99* | -1% | 0% | -11%[0.00184 µM] | -17% | -23%
COc1ccc(CCNC(=O)CSc2nnc(-c3ccc(F)cc3)c3ccccc23)cc1OC | -18 | -1% | -4% | 9.3µM* | -10% | 5.2µM*
CC(=O)OC1(C)C=Cc2ccccc2C1=NS(=O)(=O)c1ccccc1 (centres undefined) | -5 | . | . | . | . | .
O=C(NCc1ccc(Cl)cc1)C1CCN(C(=O)Cc2ccccc2)CC1 | -68* | 7% | ? | 15% | 0% | 12µM*
CCC1Sc2ccc(S(=O)(=O)CCC(=O)NCc3ccco3)cc2NC1=O (centres undefined) | -31 | 32µM* | 8% | -14% | -21% | 9%
CN(C)c1ccc(/C=C(\C#N)C(=O)c2ccccc2)cc1 | -63* | 0% | -1% | 6% | 9% | 4%
COc1ccc(/C=N/NC(N)=S)cc1OC(=O)c1cccc2ccccc12 | 40 | 11% | ? | ? | ? | ?
COc1cccc(C(=O)Nc2nc(-c3nnn(-c4ccccc4C(F)(F)F)c3C)ns2)c1 | -76* | -4% | . | . | . | .
COc1ccc(Cn2c(-c3ccco3)nc3oc4ccccc4c(=O)c3c2=O)cc1 | -6 | 1% | -3% | 18% | -2% | 27%
COc1ccc(-c2nc3ccccc3o2)cc1NC(=O)c1ccc(N2CCC(C)CC2)c([N+](=O)[O-])c1 | 0 | 0% | . | . | . | .
CN(C1=NC(=O)C(CC(=O)Nc2ccc(Br)cc2)S1)c1ccc(O)cc1 (centres undefined) | -34 | -18% | 1% | -11% | ? | 5.2µM*
CC1C(=O)N2CCCc3cc(NC(=O)C(=O)NCc4ccccn4)cc1c32 (centres undefined) | 36 | -4% | -4% | -13% | 10% | -5%
CC(=O)O[C@H]1C[C@H](O[C@H]2[C@@H](O)CC(O[C@H]3[C@@H](O)C[C@H](O[C@H]4CC[C@@]5(C)[C@H](CC[C@@H]6[C@@H]5CC[C@]5(C)[C@@H](C7=CC(=O)OC7)CC[C@]65O)C4)O[C@@H]3C)O[C@@H]2C)O[C@H](C)[C@H]1O[C@@H]1O[C@H](CO)[C@@H](O)[C@H](O)[C@H]1O (some centres undefined) | . | . | . | ? | . | 4.8µM*
O=C(Cc1ccc(S(=O)(=O)N2CCOCC2)s1)Nc1cc(C(F)(F)F)cc(C(F)(F)F)c1 | -80* | 2% | -1% | ? | 11µM* | ?
CCOC(=O)C(C)n1nc(/C=C/c2ccccc2)ccc1=O (centres undefined) | 100 | -27% | 2% | ? | -4% | ?
CC1(C)C2C/C(=N\O)C(C)(/[N+]([O-])=C/c3cccc([N+](=O)[O-])c3)CC21 (centres undefined) | -19 | . | -2% | 22% | 5% | 27%
COc1ccc(/C=C/C(=O)c2ccccc2O)cc1CN1CCOCC1 | . | ? | 2% | . | ? | 10µM*
CCOc1ccccc1CNC(=O)CCc1cn(CC)c2ccccc12 | -23 | 3% | -2% | 15µM* | ? | 3%
O=C(Cc1ccc(S(=O)(=O)N2CCOCC2)s1)Nc1ccccc1N1CCCC1 | ? | ? | 3% | -21% | -10% | ?
CC(=O)c1ccc(OCc2cc(C(=O)N3CCOCC3)no2)cc1 | 153 | 0% | 5% | 46% | -6% | ?

Screening results as filed in PubChem.
